Results as given in PubChem BioAssay.
Activity calls are given as the source filed them.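 Rule for the calls, unless noted: active = growth inhibition above 50% at the single 2 µM test dose, taken to imply half-maximal potency below 2 µM; inactive = the rest.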

Assay: antimalarial activity against Dd2 strain (AID 2302);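 note: 0% = DMSO untreated growth and 100% = chloroquine plus artemisinin killed control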
Conditions: P. falciparum Dd2 in RBCs, LDH growth readout, 72 h; at 2 µM; stronger effect = higher value

SMILES	growth inhibition
CN(c1ccc2c(c1)nc(Nc1ccc(Cl)cc1)n2C)c1ccnc(Nc2ccc(CS(C)(=O)=O)cc2)n1	52% (active)
COc1ccc(Nc2nc(C)cc(NCc3ccc(-c4c(C)noc4C)cc3)n2)cc1	50% (active)
CCCCCCN1CCCN(Cc2ccc(C(=O)Nc3ccc(CCC)cc3)cc2)CC1	56% (active)
COc1cc2nc(Nc3ccc(Oc4ccccc4)cc3)nc(Nc3ccc(Oc4ccccc4)cc3)c2cc1OC	45% (inactive)
CN1CCCC(CN2CCN(Cc3cccc(-c4ccc(-c5nc6ccccc6[nH]5)cc4)c3)CC2)C1 (stereo not given)	101% (active)
COc1ccc2ncc(F)c(CCN3C[C@H](CNCc4ccc5c(c4)OCCO5)[C@H](O)C3)c2n1	35% (inactive)
COc1ccc(CNC(=O)c2cnc3cc(-c4c(C)noc4C)ccc3c2Nc2ccccc2C(C)(C)C)cc1	69% (active)
CC(O)C1CCCCN1C(=O)c1cccc(-c2ccc(-c3nc4ccccc4[nH]3)s2)c1 (stereo not given)	23% (inactive)
CC(C)(CN1CCCC1)CN(Cc1ccc(-c2ccc(C(F)(F)F)cc2)cc1)C(=O)Cn1c(CCc2cccc(F)c2F)nc(=O)c2ccccc21	64% (active)
CC(CN(C)C)C(=O)Nc1ccc(-c2cccc(-c3nc4ccc(C(F)(F)F)cc4[nH]3)c2)cc1 (stereo not given)	85% (active)
Cc1[nH]c(C)c(-c2ccc(Oc3ccc(O)cc3)cc2)c(=O)c1Cl	87% (active)
Cc1cccc2[nH]c(-c3ccc(-c4cccc(CNCc5cccc(N)c5)c4)cc3)nc12	87% (active)
COc1ccc2nccc(NCC3(O)CCC(NCc4ccc5c(n4)NC(=O)CS5)CC3)c2n1 (stereo not given)	23% (inactive)
Cc1cc2cc(-c3ccc(CN)cc3)ccc2nc1N	8% (inactive)
N#Cc1cccc(CN2CCCN(c3ccc(NC(=O)c4cccs4)cc3)CC2)c1	95% (active)
Cc1[nH]nc2cc(F)c(-c3cc(OC[C@@H](N)Cc4ccccc4)cnc3-c3ccoc3)cc12	15% (inactive)
CC(Oc1c(C2CCN(CCCCNC(=O)c3ccc(-c4ccc(C#N)cc4)cc3)CC2)ccc2c1CCCC2)C(N)=O (stereo not given)	83% (active)
CCCCOc1ccc(CNCCCCCCNCc2ccc(OCCCC)c3ccccc23)c2ccccc12	49% (inactive)
O=C(NC1CCN(Cc2ccccc2)CC1)c1ccc(-c2nc3cc4ccccc4cc3[nH]2)s1	25% (inactive)
CC1(C)N=C(N)NC(NOCC=Cc2ccccc2)=N1	2% (inactive)

SMILES	growth inhibition
CC(NCC(O)Cn1c2ccccc2c2ccccc21)c1ccccc1 (stereo not given)	85% (active)
O=C(Nc1ccc2oc(-c3ccc(Br)cc3)nc2c1)c1ccc([N+](=O)[O-])o1	21% (inactive)
CCCCCCN(CCCCCC)CC(O)c1c(OC)ccc2ccccc12 (stereo not given)	100% (active)
COc1ccc(C2CC(=O)C3=C(C2)NC(C)=C(C(=O)OC(C)C)C3c2c(F)cccc2Cl)cc1OC (stereo not given)	81% (active)
Nc1nc(N)c2cc3ccc(OCc4ccccc4)cc3nc2n1	75% (active)
CN(CCc1ccccn1)c1cccc2c1nc(-c1cccnc1)n2CCNCc1ccccc1	97% (active)
O=C(NCC1CN(Cc2ccc(N3CCCC3)o2)CCCO1)c1ccc2c(c1)OCO2 (stereo not given)	70% (active)
COc1cc2ncnc(Nc3ccc4nc(Cc5ccccc5)[nH]c4c3)c2cc1OC	28% (inactive)
O=C(Nc1ccc(S(=O)(=O)N2CCCCCC2)cc1)c1cc(-c2ccccc2O)n[nH]1	76% (active)
Cc1cccc2[nH]c(-c3ccc(-c4ccc(NC(=O)Nc5ccc(Cl)c(Cl)c5)cc4)cc3)nc12	100% (active)
O=C(C=Cc1ccc(-c2nc3ccccc3[nH]2)cc1)NC1CCN(Cc2ccccc2)CC1	88% (active)
O=C(NCC1CCN(Cc2cccc(C(F)(F)F)c2)C1)c1cc(-c2cccc(C(F)(F)F)c2)cs1 (stereo not given)	74% (active)
O=C(CN1CCCCC1)Nc1ccc(Nc2nccc(NCC(O)c3ccccc3)n2)cc1 (stereo not given)	95% (active)
NC(=O)c1cnc2cc(-c3ccoc3)ccc2c1Nc1ccc(NC(=O)Nc2ccccc2Cl)cc1	76% (active)
Cc1ccc(-n2nc3ccc(NC(=O)c4ccc([N+](=O)[O-])o4)cc3n2)cc1C	95% (active)
CCCCc1ccc(-c2c(N)nc(N)nc2CC)cc1	0% (inactive)
CCCCOc1ccc(/C=C/c2ccc(-c3c(C)[nH]c(C)c(Cl)c3=O)s2)cc1	96% (active)
COc1ccc(C(C(=O)NC2CCN(C[C@H](O)c3ccnc4ccc(OC)cc34)CC2)N2CCN(c3ccc(Cl)c(Cl)c3)CC2)cc1 (stereo not given in full)	79% (active)
Nc1nccc2ccc(-c3ccsc3)cc12	89% (active)
Cc1cccc2[nH]c(-c3cccc(-c4cccc(NC(=O)c5cncn5C)c4)c3)nc12	91% (active)

Assay: HepG2 cytotoxicity, primary screen, cytotoxicity control for P. falciparum antimalarial project, cell-based, ATP luminescence (AID 2303;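 active = inhibition above 50%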;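 note: 0% = DMSO wells and 100% = digitonin-killed cells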)
Conditions: HepG2 viability, 24-48 h, at 10 µM, stronger effect = higher value

SMILES	inhibition
CN(c1ccc2c(c1)nc(Nc1ccc(Cl)cc1)n2C)c1ccnc(Nc2ccc(CS(C)(=O)=O)cc2)n1	91% (active)
COc1ccc(Nc2nc(C)cc(NCc3ccc(-c4c(C)noc4C)cc3)n2)cc1	48% (inactive)
CCCCCCN1CCCN(Cc2ccc(C(=O)Nc3ccc(CCC)cc3)cc2)CC1	45% (inactive)
COc1cc2nc(Nc3ccc(Oc4ccccc4)cc3)nc(Nc3ccc(Oc4ccccc4)cc3)c2cc1OC	5% (inactive)
CN1CCCC(CN2CCN(Cc3cccc(-c4ccc(-c5nc6ccccc6[nH]5)cc4)c3)CC2)C1 (stereo not given)	73% (active)
COc1ccc2ncc(F)c(CCN3C[C@H](CNCc4ccc5c(c4)OCCO5)[C@H](O)C3)c2n1	18% (inactive)
COc1ccc(CNC(=O)c2cnc3cc(-c4c(C)noc4C)ccc3c2Nc2ccccc2C(C)(C)C)cc1	9% (inactive)
CC(O)C1CCCCN1C(=O)c1cccc(-c2ccc(-c3nc4ccccc4[nH]3)s2)c1 (stereo not given)	24% (inactive)
CC(C)(CN1CCCC1)CN(Cc1ccc(-c2ccc(C(F)(F)F)cc2)cc1)C(=O)Cn1c(CCc2cccc(F)c2F)nc(=O)c2ccccc21	57% (active)
CC(CN(C)C)C(=O)Nc1ccc(-c2cccc(-c3nc4ccc(C(F)(F)F)cc4[nH]3)c2)cc1 (stereo not given)	30% (inactive)
Cc1[nH]c(C)c(-c2ccc(Oc3ccc(O)cc3)cc2)c(=O)c1Cl	-2% (inactive)
Cc1cccc2[nH]c(-c3ccc(-c4cccc(CNCc5cccc(N)c5)c4)cc3)nc12	0% (inactive)
COc1ccc2nccc(NCC3(O)CCC(NCc4ccc5c(n4)NC(=O)CS5)CC3)c2n1 (stereo not given)	16% (inactive)
Cc1cc2cc(-c3ccc(CN)cc3)ccc2nc1N	18% (inactive)
N#Cc1cccc(CN2CCCN(c3ccc(NC(=O)c4cccs4)cc3)CC2)c1	-2% (inactive)
Cc1[nH]nc2cc(F)c(-c3cc(OC[C@@H](N)Cc4ccccc4)cnc3-c3ccoc3)cc12	22% (inactive)
CC(Oc1c(C2CCN(CCCCNC(=O)c3ccc(-c4ccc(C#N)cc4)cc3)CC2)ccc2c1CCCC2)C(N)=O (stereo not given)	41% (inactive)
CCCCOc1ccc(CNCCCCCCNCc2ccc(OCCCC)c3ccccc23)c2ccccc12	100% (active)
O=C(NC1CCN(Cc2ccccc2)CC1)c1ccc(-c2nc3cc4ccccc4cc3[nH]2)s1	13% (inactive)
CC1(C)N=C(N)NC(NOCC=Cc2ccccc2)=N1	35% (inactive)

SMILES	inhibition
CC(NCC(O)Cn1c2ccccc2c2ccccc21)c1ccccc1 (stereo not given)	37% (inactive)
O=C(Nc1ccc2oc(-c3ccc(Br)cc3)nc2c1)c1ccc([N+](=O)[O-])o1	9% (inactive)
CCCCCCN(CCCCCC)CC(O)c1c(OC)ccc2ccccc12 (stereo not given)	18% (inactive)
COc1ccc(C2CC(=O)C3=C(C2)NC(C)=C(C(=O)OC(C)C)C3c2c(F)cccc2Cl)cc1OC (stereo not given)	0% (inactive)
Nc1nc(N)c2cc3ccc(OCc4ccccc4)cc3nc2n1	78% (active)
CN(CCc1ccccn1)c1cccc2c1nc(-c1cccnc1)n2CCNCc1ccccc1	12% (inactive)
O=C(NCC1CN(Cc2ccc(N3CCCC3)o2)CCCO1)c1ccc2c(c1)OCO2 (stereo not given)	-3% (inactive)
COc1cc2ncnc(Nc3ccc4nc(Cc5ccccc5)[nH]c4c3)c2cc1OC	-9% (inactive)
O=C(Nc1ccc(S(=O)(=O)N2CCCCCC2)cc1)c1cc(-c2ccccc2O)n[nH]1	16% (inactive)
Cc1cccc2[nH]c(-c3ccc(-c4ccc(NC(=O)Nc5ccc(Cl)c(Cl)c5)cc4)cc3)nc12	37% (inactive)
O=C(C=Cc1ccc(-c2nc3ccccc3[nH]2)cc1)NC1CCN(Cc2ccccc2)CC1	15% (inactive)
O=C(NCC1CCN(Cc2cccc(C(F)(F)F)c2)C1)c1cc(-c2cccc(C(F)(F)F)c2)cs1 (stereo not given)	35% (inactive)
O=C(CN1CCCCC1)Nc1ccc(Nc2nccc(NCC(O)c3ccccc3)n2)cc1 (stereo not given)	62% (active)
NC(=O)c1cnc2cc(-c3ccoc3)ccc2c1Nc1ccc(NC(=O)Nc2ccccc2Cl)cc1	39% (inactive)
Cc1ccc(-n2nc3ccc(NC(=O)c4ccc([N+](=O)[O-])o4)cc3n2)cc1C	20% (inactive)
CCCCc1ccc(-c2c(N)nc(N)nc2CC)cc1	63% (active)
CCCCOc1ccc(/C=C/c2ccc(-c3c(C)[nH]c(C)c(Cl)c3=O)s2)cc1	-4% (inactive)
COc1ccc(C(C(=O)NC2CCN(C[C@H](O)c3ccnc4ccc(OC)cc34)CC2)N2CCN(c3ccc(Cl)c(Cl)c3)CC2)cc1 (stereo not given in full)	12% (inactive)
Nc1nccc2ccc(-c3ccsc3)cc12	38% (inactive)
Cc1cccc2[nH]c(-c3cccc(-c4cccc(NC(=O)c5cncn5C)c4)c3)nc12	-1% (inactive)
